Results published in PubChem BioAssay (NCI).
About 79,000 compounds went through this panel and 15% of them were active in at least one assay; those are over-represented in the sample as a whole. Cut-off read from the data, not from the text of the source: active = growth inhibition above about 70%; inactive = the rest.

Assays:
[1] = NCI Yeast Anticancer Drug Screen. Data for the rad52 strain (AID 147);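 note: 0% = growth of vehicle-treated control cultures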; conditions: S. cerevisiae rad52 mutant growth inhibition, hits give high values
In short: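 Yeast strain carrying a DNA damage repair alteration was exposed to test compounds. Growth inhibition was measured relative to vehicle-treated controls.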

[2] = NCI Yeast Anticancer Drug Screen. Data for the wt1 strain (AID 149);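 note: 0% = growth of vehicle-treated wt1 cultures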; conditions: S. cerevisiae wt1 strain (SPY 50644) growth inhibition, hits give high values
In short: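 Measured: growth of wt1 yeast under compound versus vehicle treatment, reported as inhibition.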

[3] = NCI Yeast Anticancer Drug Screen. Data for the rad50EPP+ strain (AID 151);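 note: 0% = growth of vehicle-treated control cultures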; conditions: S. cerevisiae rad50 mutant strain, hits give high values
In short: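 Yeast strain carrying rad50 alteration (rad50EPP+) exposed to compounds; growth inhibition measured relative to vehicle-treated controls.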

[4] = NCI Yeast Anticancer Drug Screen. Data for the rad50 strain (AID 155);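 note: 0% = growth of vehicle-only cultures of the same strain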; conditions: S. cerevisiae rad50 strain growth inhibition, hits give high values
In short: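 Growth of the mutant yeast was measured after compound exposure and referenced to vehicle-treated cultures.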

[5] = NCI Yeast Anticancer Drug Screen. Data for the mec2-1 strain (AID 157); conditions: S. cerevisiae mec2-1 strain, hits give high values
In short: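 mec2-1 yeast strain, carrying an alteration in DNA damage repair or cell cycle control, was exposed to compounds; growth inhibition was measured relative to vehicle-treated controls.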

[6] = NCI Yeast Anticancer Drug Screen. Data for the rad14 strain (AID 159);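 note: 0% = growth of vehicle-treated control cultures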; conditions: S. cerevisiae rad14 strain growth inhibition, hits give high values
In short: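 Here, inhibition of yeast growth was measured after compound exposure, using a strain with a genetic defect in DNA damage repair and vehicle-treated cultures as the reference.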

[7] = NCI Yeast Anticancer Drug Screen. Data for the sgs1 mgt1 strain (AID 161);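 note: 0% = growth of cultures given vehicle only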; conditions: S. cerevisiae sgs1 mgt1 strain, hits give high values
In short: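 Yeast cells carrying a defined DNA-repair defect were exposed to test compounds. Growth inhibition was measured relative to vehicle-treated controls.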

[8] = NCI Yeast Anticancer Drug Screen. Data for the CLN2oe strain (AID 163);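 note: 0% = growth of vehicle-only control cultures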; conditions: S. cerevisiae CLN2oe strain, hits give high values
In short: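 Yeast cells carrying a defined cell-cycle control alteration were exposed to test compounds. Growth inhibition was scored against vehicle-treated control cultures.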

[9] = NCI Yeast Anticancer Drug Screen. Data for the cln2 rad14 strain (AID 165);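 note: 0% = growth equal to vehicle treated cultures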; conditions: S. cerevisiae cln2 rad14 strain, hits give high values
In short: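 Yeast carrying cln2 and rad14 alterations (cell cycle control and DNA damage repair) were exposed to compounds. Growth inhibition was measured against vehicle-treated controls.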

[10] = NCI Yeast Anticancer Drug Screen. Data for the bub3 strain (AID 167); conditions: S. cerevisiae bub3 mutant strain, hits give high values
In short: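 Whole-cell yeast assay. The mutant strain was incubated with compounds, and growth inhibition was determined by comparison with vehicle-treated cells.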

[11] = NCI Yeast Anticancer Drug Screen. Data for the wt2 strain (AID 169);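 note: 0% = growth of vehicle-treated yeast cultures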; conditions: S. cerevisiae wt2 strain growth inhibition, hits give high values
In short: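 Yeast cells were exposed to test compounds, and growth inhibition was measured relative to vehicle-treated controls.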

[12] = NCI Yeast Anticancer Drug Screen. Data for the sgs1 strain (AID 173);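 note: 0% = growth of vehicle-only control cultures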; conditions: S. cerevisiae sgs1 mutant, hits give high values
In short: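 Yeast mutant strains carrying defined defects in DNA damage repair or cell cycle control were exposed to test compounds. Growth inhibition was scored against vehicle-treated controls.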

[13] = NCI Yeast Anticancer Drug Screen. Data for the mlh1 rad18 strain (AID 175); conditions: S. cerevisiae mlh1 rad18 strain growth inhibition, hits give high values
In short: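 Growth inhibition of the yeast strain was measured after compound exposure and expressed relative to vehicle-treated controls. The strain carries defined defects in DNA damage repair.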

[14] = NCI Yeast Anticancer Drug Screen. Data for the rad18 strain (AID 177); conditions: S. cerevisiae rad18 mutant growth inhibition, hits give high values
In short: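 Yeast carrying a defined DNA damage repair alteration were exposed to compounds. Growth inhibition was expressed relative to vehicle-treated controls.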

[15] = at 5.0 µM (retest, dose inferred, filed as 0.5)
[16] = at 50.0 µM (retest, dose inferred, filed as 5.0)

Measured: growth inhibition

CCN(CC)Cc1cc(Nc2c3ccccc3nc3c2[nH]c2ccccc23)cc(CN(CC)CC)c1O
inactive: [1]; at 1.2 µM 32% | [1]; at 3.7 µM 21% | [1]; at 11.0 µM 12% | [1]; at 33.0 µM 7% | [1]; at 100.0 µM 18% | [2]; at 1.2 µM 1% | [2]; at 3.7 µM 2% | [2]; at 11.0 µM -1% | [2]; at 33.0 µM 0% | [2]; at 100.0 µM 3% | [3]; at 1.2 µM 3% | [3]; at 3.7 µM 1% | [3]; at 11.0 µM 3% | [3]; at 33.0 µM 2% | [3]; at 100.0 µM 13% | [4]; at 1.2 µM 25% | [4]; at 3.7 µM 7% | [4]; [15] -3% | [4]; at 11.0 µM -4% | [4]; at 33.0 µM 10% | [4]; [16] 10% | [4]; at 50.0 µM 17.8% | [4]; at 100.0 µM 23% | [5]; at 1.2 µM 2% | [5]; at 3.7 µM 1% | [5]; [15] -2% | [5]; at 11.0 µM -1% | [5]; at 33.0 µM 2% | [5]; [16] 15% | [5]; at 50.0 µM 21.3% | [5]; at 100.0 µM 5% | [6]; at 1.2 µM -1% | [6]; at 3.7 µM -3% | [6]; at 11.0 µM -1% | [6]; at 33.0 µM 2% | [6]; at 100.0 µM 8% | [7]; [15] -5% | [7]; [16] 1% | [7]; at 50.0 µM -10.1% | [8]; at 1.2 µM -5% | [8]; at 3.7 µM -3% | [8]; at 11.0 µM 1% | [8]; at 33.0 µM 3% | [8]; at 100.0 µM 7% | [9]; [15] 48% | [9]; [16] 61% | [9]; at 50.0 µM 66% | [10]; at 1.2 µM -2% | [10]; at 3.7 µM -4% | [10]; [15] 16% | [10]; at 11.0 µM -3% | [10]; at 33.0 µM -3% | [10]; [16] 38% | [10]; at 50.0 µM -10.2% | [10]; at 100.0 µM 0% | [11]; at 1.2 µM -1% | [11]; at 3.7 µM -2% | [11]; at 11.0 µM -4% | [11]; at 33.0 µM -2% | [11]; at 100.0 µM 1% | [12]; at 1.2 µM 6% | [12]; at 3.7 µM 3% | [12]; at 11.0 µM -2% | [12]; at 33.0 µM -2% | [12]; at 100.0 µM 0% | [13]; [15] 13% | [13]; [16] 16% | [13]; at 50.0 µM -11.6% | [14]; at 1.2 µM 16% | [14]; at 3.7 µM 9% | [14]; at 11.0 µM -2% | [14]; at 33.0 µM -11% | [14]; at 100.0 µM -7%
